Reference: the supplement of paper PMC7156485
Where “and” joins values, the source holds several entries; their conditions need not be identical. Equal values may be shown once. ± gives the standard deviation of the averaged measurements.

tested on: TDF; assay: cell number relative to DMSO (% of DMSO); higher = more cells (less growth inhibition / toxicity); conditions: concentration: 10 µM; 24 h
Summary of the method: (§1)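 Cell number or H1.0 nuclear intensity appears as percent of the plate control, based on the median of replicates. Measurements came from HCC1569 and TDF cells exposed in triplicate to compounds at 10 µM for 24 h at 37 °C, then imaged in six fields per well at ×10. Positional effects were smoothed out of HCC1569 values.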
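Throughout, for H1.0 immunofluorescence intensity relative to DMSO: TDF is a line of transformed human dermal fibroblasts of mesenchymal origin.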
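Throughout, for cell number relative to DMSO: TDF denotes transformed human dermal fibroblasts of mesenchymal origin.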

| Compound | cell number |
| --- | --- |
| COc1cc2c(CCNC(C)=O)c[nH]c2cc1Cl [6-Chloromelatonin] | 106 |
| O=C1Cc2c([nH]c3ccc(Br)cc23)-c2ccccc2N1 [Kenpaullone] | 93.1 ± 3.2 |
| O=C1CN2Cc3c(ccc(Cl)c3Cl)NC2=N1 [Anagrelide] | 110 |
| O=C(O)CNC(=O)C(CS)Cc1ccccc1 (racemic) [DL-Thiorphan] | 95.5 |
| CC(C)C[C@@H](C(=O)O)c1cc(-c2ccc(C(F)(F)F)cc2)cc(-c2ccc(C(F)(F)F)cc2)c1 | 92.4 |
| COC1(NC(=O)CSCC#N)C(=O)N2C(C(=O)[O-])=C(CSc3nnnn3C)CSC21.[Na+] (stereo unspecified) [Cefmetazole sodium] | 110 |

tested on: TDF; assay: H1.0 immunofluorescence intensity relative to DMSO (% of DMSO); higher = stronger H1.0 induction, active = 120 or more; conditions: concentration: 10 µM; 24 h
Summary of the method: as §1

| Compound | H1.0 immunofluorescence intensity |
| --- | --- |
| OCC1=CC(O)C2C=COC(OC3OC(CO)C(O)C(O)C3O)C12 (stereo unspecified) [Aucubin] | 99.8 (inactive) |
| CN(C)CC=C(c1ccc(Br)cc1)c1cccnc1.Cl.Cl [Zimelidine dihydrochloride] | 107 (inactive) |
| COc1ccc(/C=C\c2cc(OC)c(OC)c(OC)c2)cc1OP(=O)([O-])[O-].[Na+].[Na+] | 197 (active) |
| COc1cc(C(=O)c2ccc3ncccc3c2)cc(OC)c1OC [quinolin-6-yl(3,4,5-trimethoxyphenyl)methanone] | 209 (active) |
| CC(C)NCC(O)c1ccc(NS(C)(=O)=O)cc1.Cl (stereo unspecified) [Sotalol.HCl] | 88.1 (inactive) |
| CC12CCC3c4ccc(O)cc4CC(CCCCCCCCCS(=O)CCCC(F)(F)C(F)(F)F)C3C1CCC2O (stereo unspecified) [Fulvestrant] | 104 (inactive) |
| Cc1ncc([N+](=O)[O-])n1CC(C)O (stereo unspecified) [Secnidazole] | 93.5 (inactive) |
| COc1ccc(-c2cc(C(O)C3CCCCN3)c3ccccc3n2)cc1.Cl.Cl (stereo unspecified) | 169 (active) |
| COC(=O)Nc1nc2ccc(C(=O)c3ccc(F)cc3)cc2[nH]1 [Flubendazole] | 151 (active) |
| COc1cc(-c2ccc(=O)[nH]n2)ccc1OC(F)F [Zardaverine] | 91.5 (inactive) |
| O=C(CO)N1CCC(c2[nH]nc(-c3ccc(Cl)cc3)c2-c2ccncn2)CC1 | 91.3 (inactive) |
| CN(C)c1nc(N)c(C(=O)N=C(N)N)nc1Cl.Cl [5-(N,N-Dimethyl)amiloride hydrochloride] | 96.1 (inactive) |
| CSCC[C@@H](C=O)NC(=O)[C@H](CC(C)C)NC(=O)[C@H](CC(C)C)NC(C)=O | 96.4 (inactive) |
| O=S(=O)(NCCNCC=Cc1ccc(Br)cc1)c1cccc2cnccc12 | 93.6 (inactive) and 99.1 (inactive) |
| CCN(CC)CCNC(=O)c1ccc(N)cc1.Cl [Procainamide.HCl] | 91.2 (inactive) |
| CC(C)n1c(C=CC(O)CC(O)CC(=O)O)c(-c2ccc(F)cc2)c2ccccc21 (stereo unspecified) [Fluvastatin] | 148 (active) |
| CC(=O)OC1(C(C)=O)CCC2C3C=C(Cl)C4=CC(=O)C5CC5C4(C)C3CCC21C (stereo unspecified) [Cyproterone acetate] | 92.2 (inactive) |
| CCCCCCCCCCCCCCCCn1cc[n+](Cc2ccccc2)c1C.[I-] [eEF-2 Kinase Inhibitor, NH125] | 152 (active) |
| CC(C)(C)c1nc2c3cc[nH]c(=O)c3c3cc(F)ccc3c2[nH]1 [JAK Inhibitor I] | 90.3 (inactive) |
| COc1ccc(/C=C\c2cc(OC)c(OC)c(OC)c2)cc1O [2-methoxy-5-[(Z)-2-(3,4,5-trimethoxyphenyl)ethenyl]phenol] | 179 (active) |

| Compound | H1.0 immunofluorescence intensity |
| --- | --- |
| CN1CCN(CCCN2c3ccccc3Sc3ccc(Cl)cc32)CC1.O=C(O)C=CC(=O)O.O=C(O)C=CC(=O)O [Prochlorperazine dimaleate] | 110 (inactive) |
| CC(=O)NCCc1c[nH]c2ccc(O)cc12 [N-Acetyl-5-hydroxytryptamine] | 93.3 (inactive) |
| Nc1nc2ccc(Cl)cc2c2nc(-c3ccco3)nn12 | 96 (inactive) |
| O=C(C=Cc1ccc(O)c(O)c1)OC(Cc1ccc(O)c(O)c1)C(=O)O (stereo unspecified) [Rosmarinic acid] | 97.7 (inactive) |
| OCc1cc(C(O)CNCCCCCCOCCCCc2ccccc2)ccc1O (stereo unspecified) [Salmeterol] | 110 (inactive) |
| CS(=O)(=O)Nc1ccc(-c2coc3cc(OCc4cccc(C(=O)O)c4)ccc3c2=O)cc1 | 90.9 (inactive) |
| COc1cc2c[n+](C)c3c4cc5c(cc4ccc3c2cc1OC)OCO5.[Cl-] | 138 (active) |
| CC(=O)OC(C)C[N+](C)(C)C.[Cl-] (stereo not drawn) [Acetyl-beta-methylcholine chloride] | 96.2 (inactive) |
| COc1cccc(OC)c1OCCNCC1CSc2ccccc2O1.Cl (stereo unspecified) [Benoxathian hydrochloride] | 91.8 (inactive) |
| CCC(Sc1nnc2c(n1)[nH]c1ccccc12)C(=O)N1c2ccccc2Sc2ccccc21 (stereo unspecified) | 103 (inactive) |
| COc1cc(NS(=O)(=O)c2ccc(N)cc2)nc(OC)n1 [Sulfadimethoxine] | 96.7 (inactive) |
| Br.CN(C)CCCC1(c2ccc(F)cc2)OCc2cc(C#N)ccc21 (stereo unspecified) [Citalopram hydrobromide] | 96 (inactive) |
| CN1c2ccccc2C(=O)N2CCc3c([nH]c4ccccc34)C21 (stereo unspecified) [Evodiamine] | 165 (active) |
| CCCCN1CCC(n2c(=O)[nH]c3ccccc32)CC1.O=C(O)C(=O)O [NS 521 oxalate] | 86.7 (inactive) |
| COc1cc2c(CCNC(C)=O)c[nH]c2cc1Cl [6-Chloromelatonin] | 94.8 (inactive) |
| O=C1Cc2c([nH]c3ccc(Br)cc23)-c2ccccc2N1 [Kenpaullone] | 91.6 (inactive) |
| O=C1CN2Cc3c(ccc(Cl)c3Cl)NC2=N1 [Anagrelide] | 92.9 (inactive) |
| O=C(O)CNC(=O)C(CS)Cc1ccccc1 (racemic) [DL-Thiorphan] | 93.4 (inactive) |
| CC(C)C[C@@H](C(=O)O)c1cc(-c2ccc(C(F)(F)F)cc2)cc(-c2ccc(C(F)(F)F)cc2)c1 | 93.7 (inactive) |
| COC1(NC(=O)CSCC#N)C(=O)N2C(C(=O)[O-])=C(CSc3nnnn3C)CSC21.[Na+] (stereo unspecified) [Cefmetazole sodium] | 91.2 (inactive) |
